Only some compounds are listed: those with a hit (about 3.5% of all), similar ones and a draw of the others.
mHTT CaM bind – disrupts binding of mutant huntingtin to calmodulin | P42858 | AlphaScreen His-mHTT/GST-CaM binding, luminescence | inhibition, % at 15 µM | 190,000 compounds, 3.6% hits;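 also: 0% = both proteins with DMSO and 100% = one protein alone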
Pf apPOL block – Pf-apPOL DNA polymerase inhibition | Recombinant Pf-apPOL, molecular beacon fluorescence, 1.5 h | inhibition, % at 10 µM | 210,000 compounds, 0.25% hits | AID 1794808
Numbers without * were called inactive; x = no result given; + = active, no number. Rule as the data show it: active = inhibition above about 50%; inactive = the rest.

SMILES	mHTT CaM bind	Pf apPOL block
O=c1oc(/C=C/c2cccc([N+](=O)[O-])c2)nc2ccccc12	22	2
CS(=O)(=O)N(Cc1ccc(C(=O)Nc2ccc(F)cc2)cc1)c1ccccc1	-5	50*
O=C1NC(=Nc2ccc(F)cc2)S/C1=C/c1ccco1	68*	1
CCOc1cc(/C=C2\C(=O)ON=C2C)cc(Cl)c1OCc1ccc(F)cc1	93*	-1
O=C1C=CC(=O)N1c1ccc(Sc2ccc(N3C(=O)C=CC3=O)cc2)cc1	20	-6
O=C(COc1ccc(Br)cc1Cl)NCc1ccncc1	-3	-6
CCC(=O)N1CCc2sc(C(=O)N3CCN(c4ccccn4)CC3)cc2C1	0	-2
COc1cc([N+](=O)[O-])ccc1N=Cc1ccc(N(C)C)cc1	7	-1
Cc1nc(NCC(C)C)c2cnn(-c3ccccc3Cl)c2n1	1	-1
O=C(NC(c1cccs1)c1ccc2cccnc2c1O)C1CCCCC1 (configuration not stated)	97*	-14
Fc1ccc(N2Cc3ccccc3C2)cc1	-6	x
O=C1C(=O)N(Cc2ccc(Cl)c(Cl)c2)c2ccc([N+](=O)[O-])cc21	91*	2
O=C1CSC(c2ccc(Br)cc2)N1Cc1ccco1 (configuration not stated)	1	-1
Cn1cc2c3c(cccc31)CN(C(=O)Nc1cccc(F)c1)CC2	7	-3
CCOCCCNC(=O)c1ccc2c(c1)ncn2-c1ccc(C)c(Cl)c1	84*	29
COc1ccc(OCC2c3cc(OC)c(OC)cc3CCN2C(=O)c2ccc(OC)cc2)cc1 (configuration not stated)	57*	-1
Cc1ccc(C2Nc3ccccc3NC3=C2C(=O)CC(c2ccccc2F)C3)cc1 (configuration not stated)	39	-4
CCCN1CCCCC1c1nc(-c2ccc(C)cc2)no1 (configuration not stated)	-4	4
Cc1nnc(N2C(=O)C(O)=C(C(=O)c3ccco3)C2c2cccc(Oc3ccccc3)c2)s1 (configuration not stated)	56*	-10
O=C(CCc1csc(NC(=O)c2ccc(F)cc2)n1)Nc1nc(-c2ccco2)cs1	58*	10
CC1CCCCN1CC(O)COc1ccccc1C(C)(C)C (configuration not stated)	-8	-2
Cn1c(=O)c2c(nc(N3CCOCC3)n2CC(=O)c2ccc(Br)cc2)n(C)c1=O	-2	-1
CC(C)CC1C(=O)N(Cc2cn(CCC3OCCCO3)nn2)CCS(=O)(=O)N1Cc1ccc(-c2ccncc2)cc1 (configuration not stated)	31	-2
O=C(COc1nsnc1N1CCCCC1)Nc1ccc(Br)cc1	51*	-9
O=C1Nc2ccc(Br)cc2C(c2ccccc2Cl)C1N1CCCCC1 (configuration not stated)	80*	-7
SMILES	mHTT CaM bind	Pf apPOL block
COc1cccc(Oc2nccnc2N2CCC(C(=O)NCCC3=CCCCC3)CC2)c1	-7	-5
Nc1nc(N2CCc3ccccc3C2)ncc1[N+](=O)[O-]	2	4
OC(CNC1CCCC1)Cn1c2ccccc2c2ccccc21 (configuration not stated)	6	-2
CCCN1C(=O)/C(=C\c2nc3ccccc3c(=O)n2CCCO)c2ccccc21	36	-3
OC(COc1ccc(F)cc1)CN1CCN(c2cccc(Cl)c2)CC1 (configuration not stated)	81*	-2
CCOc1cc(-c2ccc(OC)c(OC)c2)cc(=O)c2c(C)oc(C)c12	44	10
O=C(c1ccncc1)N1CCN(c2[nH]ncc2-c2ccncc2)CC1	-1	-1
COCCc1nc(C2CCCN(Cc3ccc4cc[nH]c4c3)C2)n[nH]1 (configuration not stated)	19	2
O=C(CN1CCc2ccccc2C1C(=O)N1CCCCC1)NCc1ccc(F)cc1Cl (configuration not stated)	0	-8
O=C(Nc1ccc(Cl)cc1F)c1cc(S(=O)(=O)NC2CCCCC2)ccc1F	7	-4
COc1cc(C)c(C)cc1S(=O)(=O)NCCCc1ccc(N(C)C)cc1	57*	-8
O=C(NCc1cccs1)C1CCCN(c2ccc(-n3cccn3)nn2)C1 (configuration not stated)	57*	-6
COc1ccccc1CNc1ccccc1	3	-10
CC(C)CC1C(=O)N(Cc2cn(CCC3OCCO3)nn2)CCS(=O)(=O)N1Cc1ccc(-c2ccc(F)cc2)cc1 (configuration not stated)	68*	-7
Cc1cccc(OCc2nc(C(=O)NC(C)C)cs2)c1C	-12	-1
CCCCC(CC)CNC(=O)CCCCCn1c(=S)[nH]c2cc3c(cc2c1=O)OCO3 (configuration not stated)	-6	1
C=CSc1sc(Cl)c(N(C)Cc2ccccc2)c1[N+](=O)[O-]	64*	-76
CC1CCN(C(=O)C2c3ccccc3CCN2CC(=O)Nc2cc(F)ccc2Cl)CC1 (configuration not stated)	4	10
CCOc1cc(/C=C2/C(=O)ON=C2C)ccc1OCc1cccc(F)c1	93*	2
CCn1ccc2oc(C)c(C(=O)N3CCN(c4cccc(C)c4C)CC3)c2c1=O	66*	-4
CC(C)CN(CC(C)C)S(=O)(=O)c1ccc(C(=O)Nc2nc(-c3ccccn3)cs2)cc1	52*	-4
O=C(CCc1ccccc1)NC(c1cccs1)c1ccc2cccnc2c1O (configuration not stated)	19	-4
Cc1cc2n(n1)CCC(=O)N2CCCC(=O)N1CCN(c2cccc(C(F)(F)F)c2)CC1	30	-2
N#C/C(=C\c1ccc(I)o1)c1nc2ccccc2[nH]1	-3	2
Cc1cc(C)nc(SCCCn2c(=O)[nH]c3ccccc32)n1	18	-2
SMILES	mHTT CaM bind	Pf apPOL block
COc1ccccc1NC(=O)N1CCc2cn(C)c3cccc(c23)C1	51*	-1
CC(C)N1CCC2(CC1)N=C(c1cc(Cl)ccc1O)CC(c1ccccc1O)N2 (configuration not stated)	32	5
COc1cc(OC)c2ccc(=O)oc2c1C(CCN1CCCC1)c1ccc2c(c1)OCO2 (configuration not stated)	17	-9
COc1ccc(OC)c(COCC(O)CN2CCC(C)CC2)c1 (configuration not stated)	-9	-8
Cc1cccc(C2=N/C(=C/c3cccc(C(F)(F)F)c3)C(=O)O2)c1	4	2
COc1ccc(N2C(=O)CC(Sc3nc4ccccc4s3)C2=O)cc1 (configuration not stated)	29	-8
Cc1cc(C)n2nc(SCc3c(F)cccc3Cl)nc2n1	14	-8
Cn1cc2c3c(cccc31)CN(C(=O)c1cc(F)cc(F)c1)CC2	30	-1
CCOc1ccc(N2CC(C(=O)NCCOC)CC2=O)cc1 (configuration not stated)	-23	-1
CCCN1C(=O)Cc2cc(C(=O)N3CCN(c4ccccn4)CC3)ccc21	4	-3
N#CC1=C(N)C(C#N)(C#N)C(c2cccnc2)C2CCCC=C12 (configuration not stated)	5	7
O=C(Cc1nc(-c2ccccn2)n[nH]1)Nc1ccc(Cl)cc1	68*	-10
CN(C)CCCN(C(=O)c1cccc(C(F)(F)F)c1)c1nc2ccc(F)cc2s1	55*	-9
CC1=CC(=NS(=O)(=O)c2cccc([N+](=O)[O-])c2)C=CC1=O	84*	-7
